# This is a sample that favours compounds with a hit; in the whole collection about 4.7% have one here.
# KLK7 zymogen act: proKLK7 zymogen activators, primary screen, biochemical, fluorescence intensity; 370,000 compounds, 0.9% hits; purified proKLK7, EDANS-DABCYL substrate fluorescence; 100% is mature enzyme control, 0% vehicle; activation, % at 7 µM; AID 652039, 2013;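 active = activation above the mean of all tested compounds plus 3 SD, computed per campaign excluding outliers beyond control limits, cut at about 13% in these data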
# Target sequence (P49862 whole entry, looked up): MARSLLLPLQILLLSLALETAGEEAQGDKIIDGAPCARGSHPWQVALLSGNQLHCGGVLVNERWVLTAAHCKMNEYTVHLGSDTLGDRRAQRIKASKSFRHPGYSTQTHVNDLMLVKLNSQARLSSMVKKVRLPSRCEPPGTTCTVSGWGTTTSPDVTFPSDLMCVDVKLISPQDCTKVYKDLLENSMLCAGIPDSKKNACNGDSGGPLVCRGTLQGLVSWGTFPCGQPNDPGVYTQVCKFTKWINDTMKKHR
# Pemphigus Ab inh: inhibitors of pemphigus antibody binding to DSG3, primary screen, biochemical, bead-based, flow cytometry, scFv-GFP. DSG3-coupled beads, scFv-anti-DSG3-GFP binding; hits give low values. AID 588358, 2011. 310,000 compounds, 0.48% hits. binding (percent of control), % at 10 µM;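 active = binding more than 3 SD below its plate's average and above zero; inconclusive = below that plate limit but binding exactly zero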;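 note: hits lower antibody fragment binding to DSG3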
# rCAG binder: binders of r(CAG) RNA repeats, primary screen, biochemical, fluorescence; r(CAG) RNA repeat, TO-PRO-1 dye displacement fluorescence; inhibition, % at 3 µM; 370,000 compounds, 1.3% hits;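 active = inhibition above the plate cutoff, the mean of all test compounds on that plate plus 3 SD, cut at about 35% in these data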;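 note: 0% = DMSO alone and 100% = 100 µM mitoxantrone as full dye displacement; higher means more dye released from RNA so lower well fluorescence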
# ADAM10 inh: human ADAM10 inhibitors, primary screen, biochemical, QFRET, HTS | 370,000 compounds, 0.62% hits | inhibition, % at 7 µM | Disintegrin and metalloproteinase domain-containing protein 10 (Homo sapiens), O14672 | AID 720582, 2013 | recombinant ADAM10, EDANS/DABCYL FRET peptide cleavage, 3 h;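 active = inhibition above a per-campaign cutoff equal to the mean of compounds falling between control-based bounds plus 3 SD, cut at about 20% in these data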;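 note: 0% = DMSO wells while the 100% control is not disclosed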
# ADAM17 inh: ADAM17 inhibitors, primary screen, biochemical, QFRET; Disintegrin and metalloproteinase domain-containing protein 17 (Homo sapiens), P78536; recombinant ADAM17, EDANS/DABCYL FRET peptide cleavage; inhibition, % at 6.95 µM; 370,000 compounds, 0.83% hits;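 active = inhibition above the mean of compounds lying between control limits plus 3 SD, set per campaign, cut at about 8.5% in these data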;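 note: 0% = DMSO-only wells as the low control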
# MPTP block: mitochondrial permeability transition pore inhibitors, primary screen, biochemical, isolated mouse mitochondria, absorbance; inhibition, % at 10 µM; Ca2+ swelling absorbance, 30 min; AID 602449, 2012; 360,000 compounds, 1.4% hits;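 active = inhibition of 50% or more, scaled per plate between neutral and stimulator controls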;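 note: 0% = DMSO wells given calcium and 100% = 1 mM EGTA wells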
# ADAM10 ctr: ADAM10 inhibitors, counter-screen for ADAM17 exosite inhibitor project, biochemical, FRET, human ADAM10 | AID 743256, 2014 | recombinant ADAM10, EDANS/DABCYL FRET peptide cleavage, 3 h | 2,900 compounds, 47% hits | inhibition, % at 6.95 µM | shares compounds with ADAM17 inh;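 active = mean inhibition over the triplicate runs exceeds the activity threshold set in the earlier primary screen, cut at about 20% in these data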;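 note: 0% = DMSO wells and 100% = marimastat wells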
# ADAM17 confirm: ADAM17 inhibitors, hit retest, confirmation, biochemical, QFRET peptide cleavage; 2,900 compounds, 65% hits; inhibition, % at 6.95 µM; recombinant ADAM17, EDANS/DABCYL QFRET peptide cleavage; AID 743257, 2014; shares compounds with ADAM17 inh;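 active = mean inhibition across replicates above the hit cutoff set in the primary screen, cut at about 8.5% in these data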;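 note: 0% = DMSO wells and 100% = marimastat wells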
# Numbers without * were called inactive; ? = inconclusive; / = no result shown.
SMILES,KLK7 zymogen act,Pemphigus Ab inh,rCAG binder,ADAM10 inh,ADAM17 inh,MPTP block,ADAM10 ctr,ADAM17 confirm
Cc1occc1C(=O)NNC(=O)COc1ccc(Br)cc1Br,0.1,95.0,0.0,11.9,8.8*,0.2,-5.0,1.8
O=C(CN(CCc1ccccc1)S(=O)(=O)c1ccc(Cl)s1)N1CCOCC1,0.6,/,0.8,-11.7,-3.0,/,/,/
C#Cc1ccc([C@@H]2C=C(C(=O)Nc3ccccc3)O[C@H](OCC)[C@H]2CCCO)cc1,0.4,104.0,5.0,16.4,10.8*,-0.5,11.2,7.6
Cn1cc(C(=O)N/N=C/c2cccs2)c2ccccc21,0.9,95.9,2.0,-2.7,8.9*,8.5,-4.5,-0.4
Cc1cc(/C=C2/C(=O)N(C)C(=S)N2C)c(C)n1C1CC1,-0.1,96.3,8.2,-4.9,-5.0,-0.5,/,/
COc1ccc(CN(C)C(=O)c2ccc(OCC(=O)N3CCOCC3)c(OC)c2)cc1,-0.3,105.9,-0.1,-22.8,-0.7,-0.6,/,/
O=C(COC(=O)CNS(=O)(=O)c1cccc(Br)c1)Nc1ccccc1Sc1ccccc1,-0.4,108.0,3.1,15.2,9.9*,1.5,26.5*,14.5*
O=C(Nc1ccccc1Oc1ccccc1)c1cc([N+](=O)[O-])ccc1Cl,0.3,83.7,2.6,-2.8,8.9*,1.3,-0.2,3.2
CCCCCC[C@@H](CN(CCCC)S(C)(=O)=O)c1ccccc1,-0.2,/,0.7,17.4,55.0*,/,-5.7,2.0
COc1ccccc1C(=O)N1CCN(C(=O)[C@H](CCc2ccccc2)NC(=O)[C@H]2O[C@@H](n3cnc4c(N)ncnc43)[C@H](O)[C@@H]2O)CC1,0.5,/,1.1,-6.5,-4.1,/,/,/
C[C@@H](NC(=O)c1nc[nH]c1C(=O)N[C@@H](Cc1ccccc1)C(=O)OC(C)(C)C)c1ccccc1,-0.1,104.6,0.3,19.0,10.0*,0.7,32.8*,14.1*
O=C(CC(c1ccccc1)c1ccccc1)Nc1ccc2c(c1)OCCO2,0.1,91.8,4.0,16.4,12.5*,-1.0,15.7,14.1*
O=S1(=O)CCOC[C@H](Cc2ccccc2)N1Cc1ccc(Cl)cc1,0.5,100.9,-6.0,1.6,-0.5,-0.1,/,/
C=CCN1[C@@H](CC(C)C)COc2cccc(N3CCSCC3)c2S1(=O)=O,-0.1,/,2.1,4.4,0.0,/,/,/
CCCNC(=O)C1(C)CCN1C(=O)c1ccccc1CCc1ccccc1 (stereo not given),-0.1,/,-0.4,7.3,8.8*,0.6,-3.0,0.5
CN(C)S(=O)(=O)c1ccc(/C(O)=C2/C(=O)C(=O)N(Cc3cccnc3)C2c2ccco2)cc1 (stereo not given),0.0,107.8,7.5,0.4,12.3*,-4.0,3.0,2.1
C/C(=N\NC(=O)c1cccc(S(=O)(=O)N2CCCC2)c1)c1ccc(OCC(=O)N(C)C)cc1,0.2,101.2,1.4,1.1,1.4,-0.3,/,/
Cc1cc(S(=O)(=O)N2CCC3(CC2)OCCN3S(=O)(=O)c2cccs2)ccc1F,-0.1,100.5,4.0,13.2,12.4*,-0.8,13.3,9.2*
Cc1ccc(N(CC(=O)NCc2cccnc2)S(C)(=O)=O)cc1C,0.3,107.8,4.6,13.2,10.1*,-1.2,0.3,0.7
Cc1cccc(NS(=O)(=O)c2nnc(NC(=O)c3cccc(C)c3)s2)c1,0.3,101.8,18.0,6.0,3.5,1.9,/,/
CC(C)(C)OC(=O)[C@H](Cc1ccccc1)NCC(=O)OCc1ccc(C(=O)NCc2ccccc2)cc1,-0.3,/,1.4,12.9,8.7*,/,10.5,8.1
O=[N+]([O-])c1cc([N+](=O)[O-])c(Oc2cccnc2Br)cc1NN1CCCCC1,0.0,98.2,4.4,3.3,11.3*,1.7,25.6*,15.4*
CCn1c(SCC(=O)Nc2ncc(C(F)(F)F)cc2Cl)nnc1-c1cccc(C)c1,0.3,93.1,-2.7,3.6,10.0*,-0.8,1.4,1.9
COC(=O)c1ccc(NCc2cc(O)ccc2O)cc1O,2.0,94.4,3.4,1.4,2.8,-0.7,/,/
Fc1ccc(NCc2n[nH]c(=S)n2Cc2ccccc2)cc1,0.1,102.3,0.9,15.5,11.4*,1.8,10.6,8.6
SMILES,KLK7 zymogen act,Pemphigus Ab inh,rCAG binder,ADAM10 inh,ADAM17 inh,MPTP block,ADAM10 ctr,ADAM17 confirm
C[C@@H]1CN([C@H](C)CO)S(=O)(=O)c2ccc(Br)cc2O[C@H]1CN(C)CC1CCOCC1,0.3,/,0.9,4.2,-2.1,/,/,/
COc1cccc(NC(=O)Nc2nc3ncccn3c2-c2ccc(F)c(F)c2)c1,3.6,/,3.0,-252.6,-69.1,/,/,/
Cc1ccc2nc3n(c(=O)c2c1)-c1cc(Cl)ccc1C(=O)NC3Cc1ccc(O)cc1 (stereo not given),0.7,/,6.1,1.6,-1.7,/,/,/
O=C(NC(=S)NCCc1ccccc1)c1ccccc1F,0.8,114.7,1.3,12.9,10.3*,1.1,11.9,5.7
O=C(CNS(=O)(=O)c1ccccc1)N1CCN(c2ccccn2)CC1,-0.1,/,1.8,-3.6,-1.4,/,/,/
Cc1ccc(OCCNC(=O)c2cccc(C)c2)cc1,-0.1,114.0,-4.1,6.7,1.6,0.6,/,/
O=C(NC1CCCCCCC1)c1c(O)c2ccccc2[nH]c1=O,-0.1,98.8,4.2,3.4,9.4*,2.1,-5.5,1.4
COCc1nnc(NS(=O)(=O)c2ccc(Cl)cc2)s1,-0.7,103.7,1.7,-3.6,0.2,-0.5,/,/

# Screens (PubChem BioAssay)
